# High-throughput results (PubChem BioAssay)
# Compounds with a hit are over-represented: about 2% of the library has one in this group of screens.
# LGR2 antag – inhibitors of bursicon-induced LGR2 CRE-luciferase signal, primary screen, cell-based, HEK293, CRE-luciferase reporter, bursicon stimulation | bursicon-stimulated, 4 h | inhibition, % at 9.99 µM | actives 0.35% (n = 380,000) | AID 720647, 2013;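 active means drop in luminescence signal, shown as inhibition above about 50% in the replicate tests, limit read from the data, passing the limit was not always enough; inconclusive means probably only some replicates passing the limit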;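 further: agonist challenge used bursicon conditioned medium at about half maximal strength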
# EWS-Fli block – EWS/Fli-driven NR0B1 reporter inhibitors, primary screen, A673 cells, NR0B1 luciferase, luminescence, MLPCN library; viability-normalised; inhibition, % at 12.6 µM; actives 0.67% (n = 350,000); AID 651661, 2012;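 active means mean inhibition of at least 50% after viability correction, with every replicate also passing that limit; inconclusive means mean reaches 50% but only one of two replicates passes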;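 further: firefly luciferase signal divided by Alamar Blue viability fluorescence both relative to DMSO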
# Shn3 3UTR inh – reduction of Shn3 3'UTR firefly luciferase signal, primary screen, Schnurri-3 inhibitor project, cell-based, Clone20 osteoblasts, set 2 | actives 0.52% (n = 360,000) | AID 588674, 2011 | Clone20 osteoblast Shn3 3'UTR firefly luciferase, 24 h | inhibition, % at 12.5 µM;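 active means mean inhibition of at least 75% with every replicate also reaching 75%; inconclusive means mean inhibition at least 75% but some replicate below; inactive means mean inhibition below 75%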;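 further: 0% = median of neutral control wells and 100% = pilot-screen positive control compound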
# CF NFkB inh – inhibitors of PAF-induced NF-kB signaling, primary screen, cell-based, GFP fluorescence, uHTS; AID 588850, 2011; actives 0.86% (n = 360,000); KKLEB NF-kB-GFP reporter, GFP fluorescence overnight; inhibition, % at 5 µM;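 active means at least 50% inhibition at 5 µM, scaled per plate between neutral and stimulator controls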;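 further: PAF is a Pseudomonas aeruginosa culture filtrate used as stimulus; plate controls were PAF-stimulated DMSO wells for no effect and unstimulated DMSO wells for full effect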
# PAX8 inh HTS – inhibitors of PAX8-driven TPO luciferase reporter, primary screen, RMG-I cells, single concentration; inhibition, % at 12.6 µM; SteadyGlo, 24 h; actives 1.2% (n = 360,000); AID 652154, 2013;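 active means mean replicate inhibition at least 60% with every replicate also reaching 60%; inconclusive means only one of the two criteria is met; inactive means mean below 60% and not all replicates reaching 60%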;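 further: luciferase light reporting Pax8 driven TPO promoter activity; plate controls were median of neutral control wells for no effect and mitoxantrone controls for full effect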
# KKLEB tox – cytotoxicity in KKLEB CF airway cells, primary screen, cytotoxicity control for CF NF-kB inhibitor project, cell-based, uHTS, fluorescence assay plates; KKLEB CF airway cells viability, ATPlite luminescence, overnight; active compounds read low; cells stimulated with P. aeruginosa culture filtrate; AID 602141, 2011; actives 0.36% (n = 360,000); activity change (cytotoxicity), % at 5 µM;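 active means corrected activity change at or below -50% at 5 µM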
# * hit, by the source's call; ? = inconclusive; . = no result shown; ! = not active in a repeat.
SMILES,LGR2 antag,EWS-Fli block,Shn3 3UTR inh,CF NFkB inh,PAX8 inh HTS,KKLEB tox
COc1ccc(-c2[nH]c3ccccc3c2SCCNC(=O)c2ccccc2)cc1,-27.9,0.8,24.1,5.1,.,-0.3
Cc1cc(NC(=O)c2ccc([N+](=O)[O-])o2)ccc1NC(=O)c1ccco1,-4.8,-0.7,-5.6,72.7*,98.9*,-16.0
C[C@@H]1CCCCO[C@H](CN(C)Cc2ccc(C(F)(F)F)cc2)[C@H](C)CN([C@H](C)CO)C(=O)c2cc(NS(=O)(=O)c3ccc(Cl)cc3)ccc2O1,32.1,11.1,.,.,98.6*,.
COc1ccccc1CNC(=O)C[C@@H]1C[C@H]2c3cc(NS(C)(=O)=O)ccc3O[C@H]2[C@H](CO)O1,-4.7,-1.8,.,.,18.3,.
Cc1cc(-n2c(SCC(=O)Nc3ccc(F)c(F)c3)nc3n[nH]c(C)c3c2=N)ccc1Cl,11.7,14.3,52.3,6.9,76.6*,-6.8
COc1ccc(NC(=O)Nc2cccc3c2O[C@@H](CN(C)Cc2ccc(-c4ccccc4)cc2)[C@H](C)CN([C@@H](C)CO)C3=O)cc1,28.2,-7.7,.,.,.,.
CCCC(=O)NC(c1ccc(N(C)C)cc1)c1ccc2cccnc2c1O (stereo unspecified),21.7,36.1,91.1*,16.4,94.5*,-3.0
COc1ccc2oc(=O)c(C(=O)Nc3ccccc3O)cc2c1,17.0,18.3,-19.7,-29.1,-11.4,-8.6
CCCn1nc(C(=O)Nc2nc(-c3ccccn3)cs2)c2ccccc2c1=O,.,11.1,60.2,-19.6,73.8*,1.4
C[C@@H]1CCCCO[C@H](CN(C)S(=O)(=O)c2ccccc2)[C@H](C)CN([C@@H](C)CO)C(=O)c2cc(NS(=O)(=O)c3ccc(Cl)cc3)ccc2O1,6.7,-9.2,.,.,81.2*,.
COc1ccccc1-c1ccc([C@@H]2[C@@H](CO)N(C(=O)C3CC3)[C@H]2C#N)cc1,5.5,-4.2,.,.,11.7,.
Cc1ccc(NC2=C/C(=N\S(=O)(=O)c3cccs3)c3ccccc3C2=O)c(C)c1,.,.,98.0*,96.0*,.,-101.5*
COc1ccc2nc(C)cc(SCC(=O)Nc3c(C)cccc3C)c2c1,12.8,74.4*,-2.1,-4.8,-13.1,6.4
C[C@@H]1CN([C@@H](C)CO)C(=O)c2cc(C#C[C@@H](C)O)cnc2O[C@@H]1CN(C)Cc1cccc(C(=O)O)c1,10.7,-14.1,.,.,.,.
O=c1cc(N=Nc2ccc(Cl)cc2)[nH]c(=O)[nH]1,2.4,-1.4,65.5,68.4*,-27.7,-7.4
C=CC[C@H](CC(=O)N(CCO)Cc1ccccc1)C(=O)N[C@@H](COC(=O)[C@H](CC=C)CC(=O)OC(C)(C)C)Cc1c[nH]c2ccccc12,25.6,2.8,-9.0,19.0,103.3*,-10.3
CCOC(=O)c1ccccc1Nc1cn(C(C)=O)c2ccccc12,1.0,.,2.3,11.9,.,-18.1
O=C(CN1CCN(C(c2ccccc2)c2ccccc2)CC1)N1CCOCC1,27.2,9.1,12.8,8.4,.,3.4
CC1CC(=O)c2c(cc3c(-c4c(O)cc(O)c5c(O)c6c(cc45)OC(C)CC6=O)c(O)cc(O)c3c2O)O1 (stereo unspecified),.,.,75.8,53.2*,.,-48.8
CC(C)c1ccc(-n2c(-c3ccccc3)c[n+]3c2CCc2ccccc2-3)cc1,53.5*,58.6*,81.5,51.1*,89.6*,-53.8*
COc1ccc(-n2c(-c3ccc(Br)cc3)c[n+]3c2CCc2ccccc2-3)cc1,9.9,11.2,?,19.5,79.2*,-36.1
C[C@@H]1CN([C@H](C)CO)C(=O)c2cccc(NC(=O)c3cnccn3)c2O[C@@H]1CN(C)C(=O)Nc1cccc2ccccc12,12.2,5.9,.,.,-1.2,.
Cc1cc(C)nc(Nc2nc(C(N)Cc3ccc(F)cc3)cs2)n1 (stereo unspecified),2.8,26.9,28.8,-0.8,84.3*,1.9
C[C@@H]1CCCCO[C@H](CN(C)C)[C@@H](C)CN([C@@H](C)CO)C(=O)c2cc(NC(=O)c3ccncc3)ccc2O1,6.3,2.0,.,.,9.9,.
CC(=O)c1c(C(C)=O)c(C)n(Cc2ccccc2)c1C,6.0,.,20.9,-1.3,.,-0.4
CN(CCC#N)c1ccc(/C=C(\C#N)c2ccccn2)cc1,73.0*,39.1,-14.7,-18.6,-65.1,-51.6*
CCCC(=O)NC(c1ccc(OC)cc1)c1c(O)ccc2ccccc12 (stereo unspecified),20.0,36.7,0.0,30.5,7.4,-16.8
CCCCCCc1cc2cc(C(=O)Nc3cccc(OC)c3)c(=O)oc2cc1O,31.8,.,1.3,65.5*,-12.2,-62.6*
